# Biological target: AT4G31550 (Arabidopsis thaliana, UniProt Q9SV15 228-325)
# Assay: DPI-ELISA; DPI-ELISA, streptavidin 384-well plate, 1-2 pmol biotinylated dsDNA per well, crude native E. coli extract, anti-His detection; buffer as in Brand et al. [46],; high values mean tight binding
# Details: tags: C-terminal His (pET-DEST42); label: 5' biotin on forward strand; dsDNA, one strand shown
# Sequence of AT4G31550 (Q9SV15 228-325): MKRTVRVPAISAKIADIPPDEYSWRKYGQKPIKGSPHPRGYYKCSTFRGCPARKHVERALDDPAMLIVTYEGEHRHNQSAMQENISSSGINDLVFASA
row,Sequence,binding signal
1,AAAAAACCAGTCTACACCGCTGTAGGAAAA,0.705 ± 0.0919 absorbance
2,AAAAAAGTCTAAGGACTTATAGCTGTAAAA,1.65 ± 0.608 absorbance
3,AAAAAAACCCGGCCGCCATGGTAGTAAAAA,0.7 ± 0.212 absorbance
4,AAAAAAGGTTTAGCCCATGCCTGTGCAAAA,0.645 ± 0.12 absorbance
5,AAAAAAATTCGCAACCCTCACGTTCGAAAA,0.67 ± 0.0566 absorbance
6,AAAAAATGTTTTTTAGAGGTGTGCAAAAAA,0.57 ± 0.0849 absorbance
7,AAAAAACATAACCGCAAAATCCCTACAAAA,0.545 ± 0.0919 absorbance
8,AAAAAAGCGGTAGATGCGCAACTGTGAAAA,0.6 ± 0.127 absorbance
9,AAAAAAACATCCACACCCGCGGCGCGAAAA,0.56 ± 0.141 absorbance
10,AAAAAAATGCGCCCTTTCTGACATAAAAAA,0.615 ± 0.106 absorbance
11,AAAAAATTTGTTCGGGCTCATAACTGAAAA,0.595 ± 0.148 absorbance
12,AAAAAACCAGCCTCAGTCCTGAACAAAAAA,0.605 ± 0.0636 absorbance
13,AAAAAAATGGTGCCGCTGAGCAAATTAAAA,0.555 ± 0.12 absorbance
14,AAAAAAAACGTCTGGCGGGGTTGAGAAAAA,0.65 ± 0.113 absorbance

# Reference: article PMC3795721, “Screening for Protein-DNA Interactions by Automatable DNA-Protein Interaction ELISA”
